Assay outcomes deposited in PubChem by several laboratories.
Hits are enriched below; roughly 27% of the tested compounds scored in any of these assays.
sEH inhibitor – soluble epoxide hydrolase (human) inhibition; inhibition, % at 2 µM; P34913; hit rate 0.34% among 91,000; recombinant human sEH enzymatic activity assay; in the data active = inhibition above about 80%
CYP2C9 activ – activators of human CYP2C9; P11712; recombinant CYP2C9, luciferin-H conversion, luminescence; active compounds read high; factor 1 = untreated enzyme, 0 = blocked; activation factor at 5 µM; hit rate 1.4% among 96,000; AID 1024;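 active = activation factor of 2 or more for CYP2C9 at a 5 µM dose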;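 also: 0 = sulfaphenazole-blocked wells and 1 = vehicle-only wells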
CYP2C19 activ – cytochrome P450 2C19 (human) activation. 96,000 tested, under 10 active. activation factor at 5 µM. P33261. recombinant CYP2C19, luciferin-H EGE luminescence; active compounds read high; 0 = fully inhibited enzyme, 1 = untreated enzyme;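 active = activation factor of at least 2 at 5 µM in the primary screen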;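 also: 0 = wells with 2.5 mM tranylcypromine and 1 = vehicle-only wells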
Target sequence (P33261 whole entry, looked up): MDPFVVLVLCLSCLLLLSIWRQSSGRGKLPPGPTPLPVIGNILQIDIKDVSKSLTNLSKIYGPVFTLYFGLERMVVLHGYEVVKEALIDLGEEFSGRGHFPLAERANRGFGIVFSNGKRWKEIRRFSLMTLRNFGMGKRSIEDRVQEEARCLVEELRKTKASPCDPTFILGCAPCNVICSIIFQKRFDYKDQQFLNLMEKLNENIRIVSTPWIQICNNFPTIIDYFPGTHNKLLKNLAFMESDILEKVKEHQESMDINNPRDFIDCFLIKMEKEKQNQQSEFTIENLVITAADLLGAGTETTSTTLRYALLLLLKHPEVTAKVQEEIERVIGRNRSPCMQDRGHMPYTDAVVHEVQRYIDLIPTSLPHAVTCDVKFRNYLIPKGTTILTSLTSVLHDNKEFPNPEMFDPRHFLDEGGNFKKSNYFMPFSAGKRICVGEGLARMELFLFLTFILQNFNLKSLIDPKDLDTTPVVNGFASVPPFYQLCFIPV
CYP2C9 inhib – inhibitors of human CYP2C9; CYP2C9 Supersomes, luciferin-H conversion, luminescence; inhibition, % at 5 µM; hit rate 20% among 96,000; AID 777;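 active = blocking of liver enzyme CYP2C9 beyond about 50% at 5 µM, limit read from the data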
sEH activator – soluble epoxide hydrolase (human) activation; purified human sEH enzymatic activity, activator screen; activation, % at 2 µM; hit rate 0.04% among 91,000; AID 717; in the data active = activation above about 37%
CYP2C19 inhib – inhibitors of human CYP2C19; P33261; CYP2C19 Supersomes, luciferin-H EGE luminescence, 30 min; inhibition, % at 5 µM; hit rate 21% among 96,000;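 active = CYP2C19 inhibition above a set limit at 5 µM in the primary screen, cut at about 50% in these data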;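 also: plate controls were negative control wells for no effect and 2.5 mM tranylcypromine positive control for full effect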
* hit, by the source's call; · = no result given.

SMILES | sEH inhibitor | CYP2C9 activ | CYP2C19 activ | CYP2C9 inhib | sEH activator | CYP2C19 inhib
COCCCNC(=O)c1ccc(-n2nc(C(F)(F)F)cc2-c2cccs2)cc1 | 12.5 | 0.5 | 0.5 | 50.4* | -14.0 | 52.7*
CCN(C#N)c1nc(N(C)C)nc(N(C)C)n1 | 4.9 | 1.5 | 1.1 | -53.0 | -3.7 | -8.0
COC(=O)c1sccc1NC(=O)CSc1ccccc1NS(=O)(=O)c1ccccc1Cl | -0.7 | 0.1 | 1 | 86.7* | 3.1 | 3.6
CCOC(=O)Cc1csc(NC(=O)c2ccc3c(c2)OCO3)n1 | 11.5 | 0.6 | 1 | 36.3 | -9.1 | 3.7
CC(C)(NO)/C(=N/O)c1cccs1 | 3.3 | 1 | 1 | -3.9 | -4.8 | 1.5
Cc1cccc(-c2cc3nc4c(c(N5CCCC(O)C5)n3n2)CCC4)c1 (stereo unspecified) | 10.7 | 0 | 0.1 | 97.5* | -11.0 | 87.3*
CCCSc1nc(N)cc(=O)[nH]1 | · | 1 | 0.9 | -2.8 | · | 6.5
COc1ccc(C)cc1-n1c(SCC(=O)Nc2cc(C)on2)nc2sc(C)c(C)c2c1=O | · | 0.9 | 1 | 9.6 | · | 4.1
C=CCCC(=O)Nc1nc(C)c(-c2csc(Nc3ccccc3OC)n2)s1 | 15.0 | 0.4 | 0.8 | 57.1* | -14.3 | 16.7
CCN(Cc1ccccc1)S(=O)(=O)c1ccc2oc(C(=O)O)c(C)c2c1 | · | 0 | 1 | 98.5* | · | 2.5
COC(=O)NC(=S)Nc1ccc(Oc2ccc(Cl)cc2Cl)c(Cl)c1 | 6.4 | · | · | · | -7.5 | ·
CCC(CC)C(=O)NCCc1ccc(OC)c(OC)c1 | 7.4 | 1.1 | 1 | -5.9 | -5.7 | 4.9
CCCn1nc2cc(C(=O)N(CC)c3ccc(OC)cc3)ccc2c1OCC | 14.9 | 0.7 | 0.8 | 25.5 | -12.2 | 16.8
COc1ccc(OCCCC(=O)NCC(C)C)cc1 | 19.4 | 0.8 | 0.6 | 18.7 | -18.6 | 42.4
CCOC(=O)COc1ccc(CCNC(C)=O)cc1 | 2.6 | 2.1* | 1.1 | -110.9 | -4.6 | -12.7
Cc1nc(N2CCN(c3ccccc3)CC2)[nH]c(=O)c1Cc1cccc2ccccc12 | 13.6 | · | · | · | -15.1 | ·
COC(=O)c1ccccc1NC(=O)CN(C)S(=O)(=O)c1ccc(OC)cc1 | -11.6 | 1 | 0.3 | -3.3 | 15.9 | 72.5*
O=C(CN1C(=O)NC2(CCCCCC2)C1=O)N1CCN(S(=O)(=O)c2ccc(Cl)cc2)CC1 | · | 0.9 | 0.9 | 10.5 | · | 7.8
COc1ccc(OC)c(NC(=O)C2CC(C)=C(C)CC2C(=O)O)c1 (stereo unspecified) | 5.1 | 0.4 | 0.8 | 61.4* | -5.1 | 15.2
Cn1c(CSc2nc3ccccc3s2)nc2ccccc21 | -1.4 | 0.2 | 0 | 77.8* | 1.8 | 98.1*
O=C(NCc1ccco1)C1CC(=O)N(CCc2ccccc2)C1 (stereo unspecified) | · | 1 | 0.9 | -3.1 | · | 7.6
O=C(CCn1cccc1)NCCc1ccc(Cl)cc1 | 14.3 | 0.8 | 0.4 | 23.7 | -10.8 | 58.9*
COc1cc(CNn2nnnc2N)ccc1OCc1c(Cl)cccc1Cl | 3.0 | 0.8 | 0.4 | 19.3 | -1.8 | 62.2*
Cc1cc(C)cc(NC(=O)c2ccc(Cn3nc(C)c(Cl)c3C)o2)c1 | 19.2 | · | · | · | -14.9 | ·
COc1cccc(CN2CC(O)=C(c3nc(-c4ccc(Cl)cc4)cs3)C2=N)c1 | 4.9 | 0.8 | 0.9 | 22.6 | -2.8 | 14.6
SMILES | sEH inhibitor | CYP2C9 activ | CYP2C19 activ | CYP2C9 inhib | sEH activator | CYP2C19 inhib
CCc1ccc(NC(=O)c2cccnc2)cc1 | 23.4 | 1.1 | 1.1 | -5.2 | -25.9 | -7.8
O=C(NC1CCCCC1)c1cccc(Cn2cc(Cl)cn2)c1 | 36.8 | 0.9 | 1 | 12.2 | -37.9 | 2.7
CCOC(=O)N1CCN(c2nc(-c3ccc(OC)cc3)no2)CC1 | 9.4 | 0.8 | 0.8 | 22.3 | -8.7 | 22.8
O=C(CSc1ccc(Cl)cc1Cl)N1CCC(c2nc3ccccc3s2)CC1 | -12.0 | 0.4 | 0.5 | 58.3* | 9.7 | 54.9*
Cc1ccc(S(=O)(=O)/C(C#N)=C/c2c[nH]c3ccccc23)cc1 | 6.3 | 2.1* | 1.1 | -106.5 | -6.5 | -13.1
CCOC(=O)C1CCN(S(=O)(=O)c2cc(Br)cc3c2N(C(C)=O)C(C)C3)CC1 (stereo unspecified) | · | 0.2 | 0.1 | 78.9* | · | 93.3*
CNc1sc(C(=O)c2ccc(F)cc2)c(N)c1-c1nc2ccccc2s1 | 2.5 | 1.1 | 1 | -6.0 | -0.1 | 2.6
COC(=O)CC1COc2ccccc2N1C(=O)c1ccc(OC)cc1 (stereo unspecified) | 0.5 | 0.5 | 0.4 | 48.2 | 2.3 | 61.9*
c1ccc(-c2nc(-c3ccncc3)no2)cc1 | -3.8 | 0.8 | 0.1 | 22.8 | 0.3 | 93.7*
O=C(CSCc1cnn(-c2ccccc2)c1-n1cccc1)NCc1cccs1 | -7.0 | 0.2 | 0.5 | 80.6* | 8.5 | 53.2*
CCOC(=O)C1CCN(c2nc3ccccc3nc2C(C#N)C(=O)OC(C)COC)CC1 (stereo unspecified) | · | 0.4 | 0.4 | 63.3* | · | 61.4*
CCOC(=O)C(Cc1ccc(NC(=O)/C(=C/c2ccccc2)NC(=O)c2ccccc2)cc1)N1C(=O)c2ccccc2C1=O (stereo unspecified) | 9.9 | 0.1 | 0.5 | 91.2* | -11.7 | 51.9*
CCC(=O)NCCc1nc2cc(NC(=O)c3ccc(OC)cc3)ccc2n1C | -0.3 | 0.7 | 0.8 | 32.6 | 0.1 | 17.8
CC(=O)Nc1ccc(/C(C)=N/NS(=O)(=O)c2ccc(C)cc2)cc1 | 7.1 | 0.3 | 0.8 | 71.0* | -6.7 | 24.0
CC(=O)N1N=C(c2ccncc2)OC12CCCCCC2 | -17.1 | · | · | · | 14.9 | ·
Cc1ccc(NC(=O)CSC2=C(C#N)C(c3ccco3)C3=C(CC(C)(C)CC3=O)N2)cc1 (stereo unspecified) | 1.5 | 0 | 0.1 | 95.7* | -0.1 | 92.8*
CC(/C=C\c1cccnc1)=C/C(=O)O | 2.1 | 0.9 | 1 | 5.6 | -1.3 | -3.7
C(=C\c1ccccc1)/C=N/n1cnnc1 | -1.1 | 0.7 | 0.2 | 28.0 | -1.3 | 83.7*
CC12CC(NC(=O)N1c1cccc(C(=O)N3CCN(c4ccccc4)CC3)c1)c1ccccc1O2 (stereo unspecified) | -4.0 | 0.5 | 0.4 | 53.0* | 6.5 | 57.9*
COC(=O)c1cn(NC(=O)c2cc(OC)c(OC)c(OC)c2)c(=O)c2ccccc12 | 1.7 | 0.9 | 0.9 | 8.1 | 1.1 | 5.1
COc1ccc(NC(=S)NNC(=O)C(C)n2nc(C)c([N+](=O)[O-])c2C)cc1 (stereo unspecified) | -2.4 | 1 | 1.1 | -1.9 | 5.5 | -7.1
CC(C)CN1C(=O)NC(NC(=O)c2ccco2)(C(F)(F)F)C1=O (stereo unspecified) | 7.9 | 0.8 | 0.4 | 16.2 | -9.9 | 55.5*
Cc1cc(C(=O)Nc2c(C)cccc2C)n(-c2ccccc2)n1 | 16.3 | 0.9 | 0.9 | 10.1 | -18.5 | 7.9
COc1ccc(NC(=O)C2CCCN(S(=O)(=O)c3cccnc3)C2)cc1 (stereo unspecified) | 27.9 | 0.9 | 0.8 | 7.1 | -26.4 | 24.0
CCn1c(C(C#N)/C(=N\S(=O)(=O)c2cccs2)c2ccccc2)nc2ccccc21 (stereo unspecified) | -5.0 | 0.9 | 1 | 11.8 | 6.5 | 3.2
